Test results as given in ChEMBL document CHEMBL4513216, “Probing the Open Global Health Chemical Diversity Library for Multistage-Active Starting Points for Next-Generation Antimalarials” (ACS Infect Dis, 2020).
Screen size: about 68,000 compounds; about 2,700 (4%) showed an effect of 50% or more. The sample holds strong results, similar compounds and a random draw of the others, so the mix is not that of the screen.

system: Plasmodium berghei; assay: Screen against P. berghei liver stage (PbLuc), transformed with Luciferase, at 2uM; format: functional, HepG2; details: tested at 2 uM

Point of comparison: `CCC(=O)N1CCC2(CC1)CC(CC(=O)N(C)C)c1ccc(F)cc12` (stereo not given), INHIBITION -0.45%. Against it:
- Cc1csc2c(N3CCNC(C(=O)Nc4ccc(F)cc4)C3)ncnc12 (stereo not given) — lower, -17.67%
- CCC(=O)N1CCC2(CC1)CNC(=O)c1cc(C)ccc1O2 — higher, 61.99%
- Cc1ccc2c(c1)C(=O)NCC1(CCN(C(=O)c3sccc3C)CC1)O2 — higher, 46.15%
- Cc1ccc2c(c1)C(=O)NCC1(CCN(C(=O)c3cc(C)no3)CC1)O2 — higher, 9.51%
- Cc1ccc2c(c1)C(=O)NCC1(CCN(C(=O)c3scnc3C)CC1)O2 — lower, -2.31%
- Cc1ccc2c(c1)C(=O)NCC1(CCN(C(=O)c3cnccn3)CC1)O2 — higher, 64.07%
- Cc1ccc2c(c1)C(=O)NCC1(CCN(C(=O)c3csc(C)c3)CC1)O2 — higher, 38.75%
- Cc1ccc2c(c1)C(=O)NCC1(CCN(C(=O)c3ccccn3)CC1)O2 — higher, 38.12%
- Cc1ccc2c(c1)C(=O)NCC1(CCN(C(=O)c3ccnn3C)CC1)O2 — higher, 59.27%
- Cc1ccc2c(c1)C(=O)NCC1(CCN(Cc3ccccc3)CC1)O2 — higher, 34.9%
- Cc1ccc(F)cc1NC(=O)CCn1cncn1 — higher, 5.31%
- Cc1nc(CN2C[C@@H]3CN(C(=O)c4cccn4C)C[C@@H]3C2=O)cs1 — lower, -32.67%
- O=C(C1CCCCC1)N1CCC2(CC1)CNCc1ccccc12 — higher, 31.27%
- O=C(CN1CCOC(CNc2cccnn2)C1)NCc1ccccn1 (stereo not given) — higher, 33.12%
- Cc1nn(CC(=O)O)c(C)c1NS(=O)(=O)c1cc2ccccc2s1 — lower, -38.97%
- O=c1cc(CN2CCCC(CCc3c(F)cccc3F)C2)[nH]c(=O)[nH]1 (stereo not given) — lower, -21.63%
- CN(C)C(=O)CCS(=O)(=O)Cc1cc(Cl)c2c(c1)OCCO2 — higher, 48.21%
- CNC(=O)CCS(=O)(=O)Cc1cc(Cl)c2c(c1)OCCCO2 — higher, 19%
- CS(=O)(=O)CCS(=O)(=O)Cc1cc(Cl)c2c(c1)OCCCO2 — higher, 72.05%
- CN(C)C(=O)CCS(=O)(=O)Cc1cc(Cl)c2c(c1)OCO2 — higher, 66.2%
- CN(C)C(=O)CCCS(=O)(=O)Cc1cc(Cl)c2c(c1)OCO2 — higher, 27.5%
- CS(=O)(=O)Cc1cc(Cl)c2c(c1)OCCCO2 — higher, 45.82%
- CC(C)(O)CN1CCN(C(=O)c2sccc2C#N)CC1 — lower, -29.69%
- c1cnc(N2C[C@H]3CCN(Cc4ccncc4)C[C@H]3C2)nc1 — lower, -20.87%
- CC(NC(=O)N1CCC(OCc2ccccc2)CC1)c1nncn1C (stereo not given) — higher, 29.11%
- Cc1cc(C)c(C)c(OCCCNC(=O)NC(C)c2nncn2C)c1 (stereo not given) — higher, 38.97%
- COc1ccc(F)cc1C(=O)N1CCCC(CNS(C)(=O)=O)C1 (stereo not given) — lower, -42.84%
- O=C(NCCCNC(=O)C1CCC1)NCCn1cccc1 — higher, 7.33%
- CN1CCCC(N2CCN(c3nc4ccccn4c3C#N)CC2)C1 (stereo not given) — higher, 38.1%
- N#Cc1c(N2CCCN(C3CCOCC3)CC2)nc2ccccn12 — higher, 14.2%
- N#Cc1c(N2CCN(CC3CCOC3)CC2)nc2ccccn12 (stereo not given) — higher, 83.18%
- Cn1cccc1C(=O)N1CCc2ncnc(C3CC3)c2CC1 — higher, 11.72%
- O=C(NC1CCCCNC1=O)c1cc2ccccc2[nH]c1=O (stereo not given) — lower, -0.79%
- Cc1ccc(C(=O)NC2CCCCNC2=O)c(=O)[nH]1 (stereo not given) — lower, -4.09%
- Cc1cc(C(=O)NC2CCCCNC2=O)c(=O)[nH]c1C (stereo not given) — higher, 52.08%
- O=C(CCc1c[nH]cn1)N1CC[C@@H](c2ccc3ccccc3c2)[C@H](O)C1 — higher, 43.1%
- Cc1ccc(N2CCC3(CN(Cc4cccs4)CCC3(F)F)C2)nn1 (stereo not given) — lower, -17.41%
- Cc1cccc2[nH]cc(CC(=O)N3CCC(Nc4cccnn4)CC3)c12 — higher, 64.16%
- Cc1ccc(CC(=O)N2CCC(Nc3cccnn3)CC2)s1 — higher, 50.75%
- Cc1ccc(NC2CCN(C(=O)Cc3ccc(C)s3)CC2)nn1 — lower, -19.35%
- O=C(Cc1cccc2ccccc12)N1CCC(Nc2cccnn2)CC1 — lower, -58.05%
- Cc1noc(C)c1CC(=O)N1CCC(Nc2cccnn2)CC1 — lower, -57.89%
- O=C(Cc1c[nH]c2ccccc12)N1CCC(Nc2cccnn2)CC1 — lower, -32.2%
- O=C(NCc1ccccn1)NCC(O)c1ccccc1C(F)(F)F (stereo not given) — lower, -19.62%
- O=C(c1ccccc1OCC1CC1)N1CCCC1Cn1cccn1 (stereo not given) — lower, -12.5%
- O=C(CCCn1cncn1)N1CCC2(CCCNC2=O)C1 (stereo not given) — higher, 43.1%
- O=C(c1cccc(Cl)c1)N1CC[C@H]2[C@H]1CCN2CC1CCOCC1 — higher, 49.03%
- CCS(=O)(=O)N1CC[C@@H]2[C@H](CC1)N(CC(C)C)CCS2(=O)=O — higher, 40.5%
- Cc1cc(C(N)=O)nc(C2(C)CCCN2Cc2cnn(C)c2C)n1 (stereo not given) — higher, 40.31%
- Cc1cc(C(N)=O)nc(C2(C)CCCN2Cc2cnn(C)c2)n1 (stereo not given) — higher, 74.08%
- Cc1cc(C)nc(C2(C)CCCN2CCO)n1 (stereo not given) — lower, -8.85%
- COc1ccc(-c2noc(CN3CCN(c4cnccn4)CC3)n2)cc1 — higher, 32.88%
- COc1ccc(-n2cnnc2CC2CCNCC2)cc1 — lower, -22%
- O=S(=O)(N1CCCC1)N1CC(c2ccnc(Nc3ccccn3)n2)C1 — higher, 17.72%
- CCN(CCc1nc2cc(C)ccc2[nH]1)C(=O)[C@@H](N)Cc1c[nH]cn1 — lower, -2.23%
- Cc1cc(N2CCCC(O)(CN(C)C)CC2)nc(-c2ccccc2)n1 (stereo not given) — higher, 1.06%
- CN(C)CC1(O)CCCN(c2nc(-c3ccccc3)no2)CC1 (stereo not given) — higher, 76.6%
- CN(C)CC1(O)CCCN(c2noc(-c3ccccc3)n2)CC1 (stereo not given) — higher, 12.55%
- c1cc(-c2cscn2)cc(N2CCC(NCCc3cccs3)CC2)c1 — lower, -15.42%
- CC(C)COC(C)C(=O)NCCNS(C)(=O)=O (stereo not given) — higher, 52.74%
- CC(C)COC(C)C(=O)NCCNC(=O)C(C)C (stereo not given) — higher, 31.96%
- CCOC(C)C(=O)NCCNS(C)(=O)=O (stereo not given) — higher, 8.41%
- CCN(Cc1cccc2c1OCO2)C(=O)NCCOC — higher, 25.61%
- CC(=O)N1CCN(c2ccc3ccc(C(=O)NC4CCCC4)cn23)CC1 — lower, -7.41%
- O=C(O)c1ccc2ccc(N3CCN(CC4CC4)CC3)n2c1 — higher, 57.95%
- CN(C)C(=O)N1CCN(c2ccc3ccc(C(=O)NC4CC4)cn23)CC1 — higher, 23.26%
- O=C(NC1CC1)c1ccc2ccc(N3CCN(CC4CC4)CC3)n2c1 — lower, -36.7%
- CC(C)N1CCN(c2ccc3ccc(C(=O)NC4CCCC4)cn23)CC1 — higher, 50.17%
- CN(C)C(=O)c1ccc2ccc(N3CCN(CC4CC4)CC3)n2c1 — higher, 19.96%
